# G9a block – qHTS Assay for Inhibitors of Histone Lysine Methyltransferase G9a. Histone-lysine N-methyltransferase EHMT2 (Homo sapiens), Q96KQ7. Potency, µM (doses to about 102 µM), actives largely listed as inhibitors. G9a H3K9 monomethylation, AlphaScreen, 2 h. actives 8.8% (n = 350,000); note: nearly all actives have a fitted effect of over 75% in size
#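 AlphaScreen read-out: biotin-H3K9 peptide (500 nM) methylation by 20 nM enzyme with 20 uM SAM, 2 h at room temperature after 15 min compound preincubation; anti-monomethyl H3K9 antibody plus donor/acceptor beads, 10 min dark.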
# BAZ2B inh – qHTS Assay for Inhibitors of BAZ2B; Bromodomain adjacent to zinc finger domain protein 2B (Homo sapiens), Q9UIF8; AlphaScreen BAZ2B-H3K14Ac peptide displacement; Potency, µM (doses to about 114 µM), usual class: inhibitors; actives 4.4% (n = 360,000); AID 504333, 2011; note: nearly all actives have a fitted effect of over 60% in size
#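 AlphaScreen displacement: compounds (up to 110uM) incubated 30 min at room temperature with a preformed 50 nM BAZ2B/50 nM biotinylated H3K14Ac peptide complex in PBS pH 7.4 with Tween-20. Donor and acceptor beads at 10 ug/mL final added, 20 min light-protected before reading.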
# JMJD2A Tudor inh – qHTS Assay for Inhibitors of JMJD2A-Tudor Domain; Lysine-specific demethylase 4A (Homo sapiens), O75164; AlphaScreen JMJD2A-Tudor / H3K4me3 peptide binding; Potency, µM (series often up to 114 µM), usual class: inhibitors; actives 4.4% (n = 390,000); AID 504339, 2011; note: nearly all actives have a fitted effect of over 50% in size
# HP1b binding inh – HTS for Inhibitors of HP1-beta Chromodomain Interactions with Methylated Histone Tails. Chromobox protein homolog 1 (Homo sapiens), P83916. AlphaScreen HP1-beta / biotin-H3K9me3 peptide binding. Potency, µM (top dose mostly 114 µM), usual class: inhibitors. actives 0.56% (n = 390,000); note: nearly all actives have a fitted effect of over 70% in size
#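 Compound inhibition of the preformed complex between 50 nM HP1-beta and 50 nM biotinylated H3K9me3 peptide was read by AlphaScreen. Buffer was PBS pH 7.4 with 0.01% Tween-20. Incubations ran 30 min at room temperature, with 10 ug/mL donor/acceptor beads.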
# CtBP-E1A inh – qHTS Assay for Inhibitors of the CtBP/E1A Interaction; AlphaScreen GST-E1A/His-CtBP binding, 1536-well; stronger effect = lower value; activity change, % (test concentration not listed); actives 0.49% (n = 340,000); AID 651724, 2012; in the data active = activity change below about -65%; inconclusive = mostly about -30% to -63%
#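 In 5 uL wells, 23 nL compound meets equimolar GST-E1A and His-CtBP (5X stock 125 nM each) for 2 h, 37 °C. Beads (5X, 50 ug/mL) then 1 h, 37 °C, dark.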
# Six1-Eya2 inh – qHTS Assay for Inhibitors of the Six1/Eya2 Interaction; activity change, % (test concentration not listed); actives 0.56% (n = 360,000); Homeobox protein SIX1 (Homo sapiens) + Protein phosphatase EYA2 (Homo sapiens), …; AlphaScreen GST-Six1/His-Eya2 binding, biochemical; stronger effect = lower value; in the data active = activity change below about -65%; inconclusive = mostly about -30% to -63%
#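 AlphaScreen luminescence read after one hour at 37 °C in darkness. Pin-transferred compounds met GST-Six1 and His-Eya2 protein (5X stock 250 nM/500 nM) plus glutathione donor and Ni-chelate acceptor beads (5X, 50 ug/mL).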
# Hits are given with their value; – = inactive; ? = inconclusive; · = not tested or not shown; [ ] = remark or other dose. This is a sample that favours compounds with a hit; in the whole collection about 10% have one here. Unless noted, calls come from the whole dose curve; as a rule, active = well fitted inhibition curve with a large enough effect; inconclusive = small, poorly fitted or top-dose-only effect; inactive = no such curve, though single readings can be large or run the other way.
SMILES,G9a block,BAZ2B inh,JMJD2A Tudor inh,HP1b binding inh,CtBP-E1A inh,Six1-Eya2 inh
COc1ccc(CNC(=O)C(=O)NCC(c2ccco2)S(=O)(=O)c2cccs2)cc1 (stereo not given),–,–,–,–,·,·
CC1CCN(C(c2ccccc2)c2sc3nc(-c4ccco4)nn3c2O)CC1 (stereo not given),–,–,–,–,·,·
NC(=O)C(CC(=O)O)NC(=O)[C@@H]1CCOc2c(I)cc([N+](=O)[O-])cc2C(=O)N[C@@H](CCC(=O)O)C(=O)N[C@@H](CO)C(=O)N1 (stereo not given in full),7.94µM,?,?,–,–,–
O=C(O)CCCn1cc(NC(=O)COc2ccc(F)cc2F)cn1,–,–,–,–,–,–
Nn1c(SCC(=O)Nc2ccc3c(c2)OCCO3)nnc(CCC(=O)O)c1=O,–,–,20µM,–,–,–
CCOc1ccc2nc(Cl)c(C3CC(c4ccc(C)cc4)=NN3C(=O)CCCC(=O)O)cc2c1 (stereo not given),–,–,?,–,·,·
CCn1nnc(C(=O)O)c1C(=O)O,?,?,20µM,–,–,–
O=C(CCl)Nc1ccc(N2CCCCCC2)cc1,16µM,?,50µM,?,–,–
CCCc1ccc(/C=C2\C(=O)c3ccccc3C(O)=C2C(=O)OCC)cc1,5.62µM,20µM,·,·,·,·
O=C1c2oc3ccc(F)cc3c(=O)c2C(c2cccc([N+](=O)[O-])c2)N1CCCN1CCOCC1 (stereo not given),–,–,–,–,·,·
CSc1ccccc1C(=O)NC1CCCN(Cc2ccccc2F)C1 (stereo not given),10µM,–,–,–,–,–
COc1ccccc1CNCC(O)Cn1c2ccccc2c2ccccc21 (stereo not given),–,–,–,–,–,–
COC1CCCN(Cc2c(C(=O)N3CCN(C4CCCCC4)CC3)nc3ccccn23)C1 (stereo not given),79µM,?,–,–,–,–
CC(C)NC(=O)c1ccccc1NC(=O)C1COc2ccccc2O1 (stereo not given),–,–,50.1µM,–,–,–
Fc1ccc(OCCCn2ccnc2)cc1,40µM,?,45µM,?,–,–
Cc1ccc(-c2noc(CN(C)C(=O)c3ccc(Br)o3)n2)cc1,50µM,?,–,?,–,–
Cc1nc2cccnc2n1-c1cccc(C(=O)N2CCN(c3ccc(Cl)cc3)CC2)c1,–,?,?,–,·,·
COc1cccc(CNC(=O)c2ccc3c(c2)sc2nc(-c4ccccc4)cn23)c1OC,–,–,–,–,·,·
CN(CC(=O)Nc1ccc(Cl)c(Cl)c1)CC(=O)N1CCCCCC1,·,·,·,·,–,–
Cn1c(=O)n(-c2cccc(Cl)c2)c(=O)n1C,–,–,–,–,–,–
CN(C)/[N+]([O-])=N/Oc1cc(O/[N+]([O-])=N/N2CCCC2CO)c([N+](=O)[O-])cc1[N+](=O)[O-] (stereo not given),·,·,–,–,·,·
NS(=O)(=O)c1ccc(CCNC(=S)NC2CCCC2)cc1,–,–,–,?,·,–
O=C(O)c1ccc(N2C(=O)c3cccc4c(C(=O)O)ccc(c34)C2=O)cc1,13µM,50µM,45µM,79µM,–,–
C/C(=N\NS(=O)(=O)c1ccc(Cl)c([N+](=O)[O-])c1)c1cc2ccccc2o1,?,?,?,–,–,–
N#C/C(=C\c1ccc(O)c(O)c1)C(=O)N1CCc2ccccc21,6.3µM,8.9µM,16µM,?,–,–
SMILES,G9a block,BAZ2B inh,JMJD2A Tudor inh,HP1b binding inh,CtBP-E1A inh,Six1-Eya2 inh
CCOc1ccc(NC(=O)CSc2ncc3c(n2)-c2ccccc2N(C)S3(=O)=O)cc1,–,–,–,–,·,·
CC(=O)N1CCN(c2ncnc3sc(-c4ccccc4)cc23)CC1,–,?,–,–,–,–
COc1ccc(/C(=N/Nc2ncnc3ccccc23)C(=O)O)cc1,?,–,?,–,-69,-77
COc1cccc(CNC(=O)Cn2nc(C)c([N+](=O)[O-])c2C)c1,–,–,–,–,·,–
O=S(=O)(Nc1ccc(-c2ccc(N3CCCC3)nn2)cc1)c1cccc(C(F)(F)F)c1,–,–,–,–,·,·
COc1ccc2c(c1)c1c(c(=O)n(-c3cccc(Cl)c3)c(=O)n1CC(=O)NCC1CCCO1)n2C (stereo not given),–,–,–,–,·,·
O=C(/C=C/c1ccc(F)cc1)NC(=S)N1CCN(c2ccccn2)CC1,·,–,–,–,-74,–
O=C(Nc1ccc(NC(=O)C2CCCCC2)nc1)c1ccccn1,28µM,?,?,–,–,–
O=C1CCCC2=C1C(c1ccc(Cl)cc1)C1C(=O)c3ccccc3C1=N2 (stereo not given),?,?,?,–,–,?
CC(=O)Nc1nc(C(=O)O)cs1,22µM,32µM,4µM,?,–,–
CSc1nc(-c2ccco2)nn1C(=O)c1ccc(C)cc1,45µM,–,–,–,–,–
CCOc1ccc(-c2cc(C(=O)NCc3ccc(OC)cc3)c3c(-c4ccc(F)cc4)[nH]nc3n2)cc1,–,–,–,–,·,·
CCN(CC)S(=O)(=O)c1ccc(NC2c3ccccc3C(=O)N2c2ccc(C)cn2)cc1 (stereo not given),40µM,–,–,–,–,–
COC(=O)c1sc(N2C(=O)C(O)=C(C(=O)c3ccc(C)o3)C2c2ccco2)nc1C (stereo not given),·,–,–,–,–,–
COc1ccc(NC2c3ccccc3C(=O)N2Cc2ccccc2Cl)cc1OC (stereo not given),50µM,?,–[11.4 µM],?,?,–
Cc1cc(C(=O)CSc2nc3ccccc3c(=O)[nH]2)c(C)n1C,?,–,–,–,–,–
Fc1ccccc1CSc1nc2ccccc2[nH]1,50µM,–,–[11.4 µM],–,–,–
COc1cc(OC)c2c(C)c(CC(=O)N3CCCCC3)c(=O)oc2c1,–,–,–,–,·,·
CC1(CCc2ccccc2)NC(=S)N(c2ccc(Cl)cc2)N1 (stereo not given),10µM,79.4µM,?,–,–,–
CCCCOC(=O)CSc1nc2c(c(=O)[nH]c(=O)n2C)n1C/C=C(\C)Cl,16µM,–,–,–,–,–
CC1Cc2cc(/C(O)=C3/C(=O)C(=O)N(CCCn4ccnc4)C3c3ccc(F)cc3)ccc2O1 (stereo not given),45µM,–,–,–,–,–
O=C(Cc1nnc(CNC(=O)c2ccccc2)s1)Nc1ccc(C(F)(F)F)cc1Cl,·,·,–,·,·,·
O=C(c1cc(-c2ccccc2Cl)nc2ccccc12)N1CCC1,–,–,–,–,–,–
COc1cc(C2Oc3cc(C4Oc5cc(O)cc(O)c5C(=O)C4O)ccc3OC2CO)ccc1O (stereo not given),50.1µM,–,–,–,–,–

# Source: PubChem
